Consider 34 molecules from ChEMBL document CHEMBL1961873, “Compounds: GSK PKIS; Assays: Nanosyn kinase panel” (2012).

Each structure is given as a SMILES string.
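Further: values are averaged percent inhibition of TNK1, compounds from the GSK published kinase inhibitor set.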

The assay deals with T1, Non-receptor tyrosine-protein kinase TNK1 (Homo sapiens) (UniProt Q13470).
T1 sequence (whole entry): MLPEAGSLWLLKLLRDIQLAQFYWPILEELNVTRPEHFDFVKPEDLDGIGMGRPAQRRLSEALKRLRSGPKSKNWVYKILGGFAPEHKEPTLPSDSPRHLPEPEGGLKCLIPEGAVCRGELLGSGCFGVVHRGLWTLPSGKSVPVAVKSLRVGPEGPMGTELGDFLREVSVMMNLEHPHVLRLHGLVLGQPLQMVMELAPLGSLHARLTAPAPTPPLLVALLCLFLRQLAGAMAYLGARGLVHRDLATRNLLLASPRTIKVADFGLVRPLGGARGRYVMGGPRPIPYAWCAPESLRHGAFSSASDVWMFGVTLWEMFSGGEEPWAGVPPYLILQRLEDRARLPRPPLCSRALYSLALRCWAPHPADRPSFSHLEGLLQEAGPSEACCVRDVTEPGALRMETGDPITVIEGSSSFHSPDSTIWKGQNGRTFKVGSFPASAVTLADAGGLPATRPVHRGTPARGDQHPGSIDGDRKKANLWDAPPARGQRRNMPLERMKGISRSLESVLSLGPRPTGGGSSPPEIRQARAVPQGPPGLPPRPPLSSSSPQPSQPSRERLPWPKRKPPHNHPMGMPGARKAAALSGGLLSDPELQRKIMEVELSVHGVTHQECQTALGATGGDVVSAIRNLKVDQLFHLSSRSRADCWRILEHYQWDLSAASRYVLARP
The following applies: at 1 µM.
As to `COc1cccc(-n2cnc3c(N/N=C/c4ccncc4)ncnc32)c1`, the inhibition was found to be 19.3%.
With `Fc1ccc(-c2ncn(C3CCNCC3)c2-c2ccnc(Oc3ccc(F)c(F)c3)n2)cc1` the figure was 4.28%; with `Cc1ccc(C(=O)NC2CCC2)cc1-c1ccc(C(=O)NCC2CC2)cc1`, -1.43%; with `C[C@@H](Oc1cc(-n2cnc3ccc(OC4CCN(C)CC4)cc32)sc1C(N)=O)c1ccccc1Cl`, 18.1%.
On to `CCS(=O)(=O)c1ccc(OC)c(Nc2ncc(-c3ccccc3Cl)o2)c1`, for which the inhibition stood at 67.2%.
With `CCC(=O)Nc1ccc(C)c(-c2ccc(C(=O)NCC3CC3)cc2)c1` the figure was 6.35%; with `O=C(Nc1n[nH]c2cc(-c3cc(F)ccc3F)ccc12)C1CC1`, 7.03%.
Regarding `O=C1NC(=O)C(c2cccc(Cl)c2)=C1Nc1ccc(Cl)c(C(=O)O)c1`, the inhibition stood at 11%.
Regarding `CS(=O)(=O)CCNCc1ccc(-c2ccc3ncnc(Nc4ccc(OCc5ccccc5)c(Br)c4)c3c2)o1`, the inhibition worked out at 14.6%.
The figure for `COc1ccc2ncn(-c3cc(O[C@H](C)c4ccccc4Cl)c(C(N)=O)s3)c2c1` is 24.1%; for `Cc1ccc(C(=O)NC(C)C)cc1-c1ccc(C(=O)NCC2CC2)cc1` it is -5.58%; for `O=C(Nc1ccc(Oc2ccc3[nH]c(NC(=O)c4ccccc4)nc3c2)cc1)Nc1cc(C(F)(F)F)ccc1F` it is 40%.
For the molecule `C[C@@H](Oc1cc(-n2cnc3ccc(OCC4CCN(C)CC4)cc32)sc1C(N)=O)c1ccccc1Cl`, the inhibition is 26.1%.
With `COc1ccc2cc(-c3c(-c4ccncc4)nc(-c4ccc([S+](C)[O-])cc4C)n3C)ccc2c1` (centres undefined) the figure was 12.5%; with `CCc1ccc(Oc2nccc(-c3c(-c4ccc(F)cc4)ncn3C3CCNCC3)n2)cc1`, 0.88%; with `O=C(NCC1CC1)c1ccc(-c2cccc(C(=O)NC3CC3)c2)cc1`, -2.48%.
`CS(=O)(=O)CCNCc1cc(-c2cc3c(Nc4ccc(OCc5cccc(F)c5)c(Cl)c4)ncnc3s2)cs1`: the inhibition was 6.39%.
Regarding `Fc1ccc(-c2ncn(C3CCNCC3)c2-c2ccnc(Oc3ccc4c(c3)OCO4)n2)cc1`, the inhibition is 7.31%.
The figure for `NS(=O)(=O)c1ccc(N/N=C2\C(=O)Nc3ccc(C(=O)NCCCn4ccnc4)cc32)cc1` is 16.5%; for `NC(=O)Cc1ccccc1Oc1nccc(-c2c(-c3ccc(F)cc3)ncn2C2CCNCC2)n1` it is -3.16%; for `COc1cccc(/C=N/Nc2ncnc3c2cnn3-c2cccc(OC)c2)c1` it is 3.79%.
With `COc1ccc(-c2ccc3c(NC(=O)C4CC4)n[nH]c3n2)cc1`, the inhibition stood at 12%.
On to `Fc1ccc(-c2ncn(CCCN3CCOCC3)c2-c2ccncc2)cc1`, for which the inhibition is -6.97%.
The figure for `Fc1ccc(-c2c(-c3ccncc3)nc3n2CCS3)cc1` is 2.59%; for `CN(C)c1ccc2c(c1)/C(=C/Nc1ccc(S(N)(=O)=O)cc1)C(=O)N2` it is 5.7%; for `c1ccc(-c2n[nH]cc2-c2ccnc(-c3ccc(OCCN4CCOCC4)cc3)c2)nc1` it is -5.31%.
As for `COC(=O)Nc1nc2ccc(Sc3ccc(NC(=O)Nc4cc(C(F)(F)F)ccc4F)cc3)cc2[nH]1`, the inhibition is 25.3%.
As for `COc1cc(Nc2ncc(-c3ccccc3)o2)cc(OC)c1OC`, the inhibition turned out to be 28.4%.
As for `Fc1ccc(-c2nc3n(c2-c2ccncc2)CCS3)cc1`, the inhibition was -1.81%.
`C#Cc1cccc(Nc2ncnc3ccc(OCCCCNCCS(C)(=O)=O)cc23)c1`: the inhibition was 20.9%.
With `COc1ccc(C2=C(N3CCc4ccccc43)C(=O)NC2=O)cc1`, the inhibition amounted to 13.9%.
For `COc1cc(N2CCN(C(C)C)CC2)ccc1Nc1nc(Nc2ccc(F)cc2C(=O)NC[C@@H](O)CO)c2cc[nH]c2n1`, the inhibition was 60.5%.
Turning to `Fc1ccc(-c2ncn(C3CCNCC3)c2-c2ccnc(Oc3ccc(Oc4ccccc4)cc3)n2)cc1`, the inhibition was found to be 0.92%.
In the case of `CCc1cccc(CC)c1/C=C/c1cncc(C(=O)NC)c1`, the inhibition came to 10.2%.
